For assay [1], the system named is Proto-oncogene tyrosine-protein kinase receptor Ret (Homo sapiens), P07949 [Y791F]. To be noted: at 1 µM.
Assay [2] addresses Macrophage-stimulating protein receptor (Homo sapiens) (UniProt Q04912). The conditions noted are these: at 0.1 µM.
Assay [3] shares this target. To be noted: at 1 µM.
Assay [4] has as its target Proto-oncogene tyrosine-protein kinase ROS (Homo sapiens) (UniProt P08922). To be noted: at 0.1 µM.
Assay [5] has the same target. To be noted: at 1 µM.
The target of assay [6] is Proto-oncogene tyrosine-protein kinase Src (Homo sapiens) (UniProt P12931). To be noted: at 0.1 µM.
Assay [7] has the same target. The conditions noted are these: at 1 µM.
Assay [8] deals with Tyrosine-protein kinase Srms (Homo sapiens) (UniProt Q9H3Y6). To be noted: at 0.1 µM.
Tyrosine-protein kinase Srms (Homo sapiens), sequence (Q9H3Y6 whole entry): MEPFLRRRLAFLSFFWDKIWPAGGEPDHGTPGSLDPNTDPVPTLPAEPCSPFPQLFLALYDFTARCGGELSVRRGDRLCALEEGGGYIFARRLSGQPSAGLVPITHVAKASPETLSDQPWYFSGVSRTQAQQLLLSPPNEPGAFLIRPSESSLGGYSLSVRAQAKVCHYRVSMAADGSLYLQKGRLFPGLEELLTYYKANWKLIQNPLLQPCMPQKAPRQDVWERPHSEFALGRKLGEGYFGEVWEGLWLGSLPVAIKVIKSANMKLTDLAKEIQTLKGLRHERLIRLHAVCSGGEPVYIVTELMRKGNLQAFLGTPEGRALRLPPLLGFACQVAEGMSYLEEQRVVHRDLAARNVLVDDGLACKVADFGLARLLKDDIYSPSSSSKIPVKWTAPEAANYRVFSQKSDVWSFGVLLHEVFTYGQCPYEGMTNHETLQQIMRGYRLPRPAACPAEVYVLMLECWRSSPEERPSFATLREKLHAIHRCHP
The target is the same in assay [9]. To be noted: at 1 µM.
Assay [10] concerns the target Tyrosine-protein kinase SYK (Homo sapiens) (UniProt P43405). The conditions noted are these: at 0.1 µM.
For assay [11] the target is unchanged. To be noted: at 1 µM.
In assay [12] the target is T1, Tyrosine-protein kinase Tec (Homo sapiens) (UniProt P42680).
T1 sequence (whole entry): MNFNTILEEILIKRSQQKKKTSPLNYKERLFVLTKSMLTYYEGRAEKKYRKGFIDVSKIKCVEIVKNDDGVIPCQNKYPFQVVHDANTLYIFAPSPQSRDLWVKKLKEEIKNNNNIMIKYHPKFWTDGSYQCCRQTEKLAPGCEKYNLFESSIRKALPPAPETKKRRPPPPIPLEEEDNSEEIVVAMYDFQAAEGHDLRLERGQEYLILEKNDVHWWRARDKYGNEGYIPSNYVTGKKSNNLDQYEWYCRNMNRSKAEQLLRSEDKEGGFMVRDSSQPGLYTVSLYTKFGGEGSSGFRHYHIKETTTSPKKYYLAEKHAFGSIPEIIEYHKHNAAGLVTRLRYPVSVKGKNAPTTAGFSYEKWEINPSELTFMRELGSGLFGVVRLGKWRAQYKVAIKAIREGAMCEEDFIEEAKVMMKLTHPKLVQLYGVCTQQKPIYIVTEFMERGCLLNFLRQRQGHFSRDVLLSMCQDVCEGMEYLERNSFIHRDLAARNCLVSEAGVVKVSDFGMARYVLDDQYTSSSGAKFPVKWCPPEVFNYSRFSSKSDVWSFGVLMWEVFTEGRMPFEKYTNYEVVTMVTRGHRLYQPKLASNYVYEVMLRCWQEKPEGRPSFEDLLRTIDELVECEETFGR
To be noted: at 0.1 µM.

The target in assay [13] is T1, Tyrosine-protein kinase Tec (Homo sapiens). The conditions noted are these: at 1 µM.
Assay [14] addresses Angiopoietin-1 receptor (Homo sapiens) (UniProt Q02763). To be noted: at 0.1 µM.
For assay [15] the target is unchanged. To be noted: at 1 µM.
Assay [16] concerns the target T2, Non-receptor tyrosine-protein kinase TNK1 (Homo sapiens) (UniProt Q13470).
T2 sequence (whole entry): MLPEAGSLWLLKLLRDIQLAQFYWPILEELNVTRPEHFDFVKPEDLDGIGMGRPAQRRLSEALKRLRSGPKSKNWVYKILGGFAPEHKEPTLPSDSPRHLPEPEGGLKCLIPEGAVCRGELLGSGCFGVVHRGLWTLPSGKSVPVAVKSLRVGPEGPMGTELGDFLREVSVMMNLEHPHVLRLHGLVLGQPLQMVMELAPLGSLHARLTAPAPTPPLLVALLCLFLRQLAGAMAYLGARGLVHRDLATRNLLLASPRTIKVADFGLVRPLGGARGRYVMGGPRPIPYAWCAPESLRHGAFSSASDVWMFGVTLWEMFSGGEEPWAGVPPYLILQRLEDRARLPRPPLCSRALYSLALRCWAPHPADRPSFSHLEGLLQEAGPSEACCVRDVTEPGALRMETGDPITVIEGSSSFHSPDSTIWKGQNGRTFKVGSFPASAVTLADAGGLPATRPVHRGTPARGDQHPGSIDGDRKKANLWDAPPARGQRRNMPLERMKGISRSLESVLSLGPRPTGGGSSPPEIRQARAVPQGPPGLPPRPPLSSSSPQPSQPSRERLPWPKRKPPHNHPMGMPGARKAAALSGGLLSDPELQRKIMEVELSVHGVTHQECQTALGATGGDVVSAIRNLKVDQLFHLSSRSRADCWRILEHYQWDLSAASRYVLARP
To be noted: at 0.1 µM.

Assay [17] addresses T2, Non-receptor tyrosine-protein kinase TNK1 (Homo sapiens). The conditions noted are these: at 1 µM.
Assay [18] has as its target Activated CDC42 kinase 1 (Homo sapiens) (UniProt Q07912). The conditions noted are these: at 0.1 µM.
For assay [19] the target is unchanged. To be noted: at 1 µM.
Assay [20] addresses High affinity nerve growth factor receptor (Homo sapiens) (UniProt P04629). To be noted: at 0.1 µM.

Molecules are shown by their SMILES. Values joined by “and” are separate entries in the source; they are usually repeats but may differ in a detail not shown here. Identical values can stand only once.

Proto-oncogene tyrosine-protein kinase ROS (Homo sapiens), sequence (P08922 whole entry): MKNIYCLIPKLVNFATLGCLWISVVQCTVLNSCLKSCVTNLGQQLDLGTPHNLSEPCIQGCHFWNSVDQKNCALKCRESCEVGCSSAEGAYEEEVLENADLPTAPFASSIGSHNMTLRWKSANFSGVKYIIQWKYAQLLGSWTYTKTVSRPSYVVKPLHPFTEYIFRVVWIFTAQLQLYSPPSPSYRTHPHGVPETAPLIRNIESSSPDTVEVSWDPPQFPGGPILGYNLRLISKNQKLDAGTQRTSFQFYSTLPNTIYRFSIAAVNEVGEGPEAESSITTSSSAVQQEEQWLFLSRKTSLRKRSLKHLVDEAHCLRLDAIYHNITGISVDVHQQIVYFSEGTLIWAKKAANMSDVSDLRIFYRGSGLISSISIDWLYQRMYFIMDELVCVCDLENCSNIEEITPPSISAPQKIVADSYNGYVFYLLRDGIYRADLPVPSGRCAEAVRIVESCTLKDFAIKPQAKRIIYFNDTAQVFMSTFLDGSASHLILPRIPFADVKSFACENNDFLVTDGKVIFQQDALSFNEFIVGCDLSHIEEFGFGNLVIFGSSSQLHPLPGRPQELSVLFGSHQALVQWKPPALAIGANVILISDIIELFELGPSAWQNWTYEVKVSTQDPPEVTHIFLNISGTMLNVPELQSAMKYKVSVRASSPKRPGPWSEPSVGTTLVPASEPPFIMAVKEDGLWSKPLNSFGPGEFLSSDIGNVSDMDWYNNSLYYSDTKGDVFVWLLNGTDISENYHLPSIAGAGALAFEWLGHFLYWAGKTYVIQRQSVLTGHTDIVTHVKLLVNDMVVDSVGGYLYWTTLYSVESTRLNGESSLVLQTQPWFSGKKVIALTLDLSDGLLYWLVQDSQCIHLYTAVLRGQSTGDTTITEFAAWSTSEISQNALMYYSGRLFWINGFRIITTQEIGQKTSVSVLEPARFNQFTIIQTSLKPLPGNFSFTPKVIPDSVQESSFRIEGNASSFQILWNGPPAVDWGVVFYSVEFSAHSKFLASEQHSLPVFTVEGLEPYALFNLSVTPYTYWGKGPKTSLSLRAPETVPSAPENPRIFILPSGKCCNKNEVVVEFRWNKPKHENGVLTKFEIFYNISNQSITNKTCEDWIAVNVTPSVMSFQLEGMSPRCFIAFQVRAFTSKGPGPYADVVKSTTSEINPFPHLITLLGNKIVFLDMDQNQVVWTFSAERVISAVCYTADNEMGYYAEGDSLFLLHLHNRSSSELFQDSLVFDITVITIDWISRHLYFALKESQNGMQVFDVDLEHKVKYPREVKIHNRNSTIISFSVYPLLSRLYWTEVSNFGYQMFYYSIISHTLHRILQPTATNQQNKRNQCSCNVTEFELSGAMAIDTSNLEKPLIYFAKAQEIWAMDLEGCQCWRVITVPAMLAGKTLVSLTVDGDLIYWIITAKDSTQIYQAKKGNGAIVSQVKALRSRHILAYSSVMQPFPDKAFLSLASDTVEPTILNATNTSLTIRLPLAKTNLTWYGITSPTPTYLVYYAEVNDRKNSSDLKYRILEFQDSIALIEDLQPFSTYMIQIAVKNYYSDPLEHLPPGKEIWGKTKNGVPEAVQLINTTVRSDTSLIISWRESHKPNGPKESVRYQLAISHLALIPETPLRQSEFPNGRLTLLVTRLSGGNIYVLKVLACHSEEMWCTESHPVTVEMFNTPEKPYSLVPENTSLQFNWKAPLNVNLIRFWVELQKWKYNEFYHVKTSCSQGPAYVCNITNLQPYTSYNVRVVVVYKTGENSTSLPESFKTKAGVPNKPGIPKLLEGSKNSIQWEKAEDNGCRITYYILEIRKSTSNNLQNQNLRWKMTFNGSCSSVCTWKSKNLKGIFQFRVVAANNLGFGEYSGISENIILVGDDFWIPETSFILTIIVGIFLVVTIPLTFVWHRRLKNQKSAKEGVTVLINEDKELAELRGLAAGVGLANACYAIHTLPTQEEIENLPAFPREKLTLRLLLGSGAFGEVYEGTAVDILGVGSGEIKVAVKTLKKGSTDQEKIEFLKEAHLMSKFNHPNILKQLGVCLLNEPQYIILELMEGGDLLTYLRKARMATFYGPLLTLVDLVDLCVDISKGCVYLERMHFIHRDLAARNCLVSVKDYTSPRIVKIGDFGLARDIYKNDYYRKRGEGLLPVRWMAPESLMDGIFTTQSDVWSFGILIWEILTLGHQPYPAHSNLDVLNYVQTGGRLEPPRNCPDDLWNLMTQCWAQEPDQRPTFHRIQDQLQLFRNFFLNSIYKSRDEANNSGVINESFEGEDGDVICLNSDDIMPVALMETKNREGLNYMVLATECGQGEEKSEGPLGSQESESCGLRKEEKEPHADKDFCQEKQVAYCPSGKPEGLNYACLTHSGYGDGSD
Angiopoietin-1 receptor (Homo sapiens), sequence (Q02763 whole entry): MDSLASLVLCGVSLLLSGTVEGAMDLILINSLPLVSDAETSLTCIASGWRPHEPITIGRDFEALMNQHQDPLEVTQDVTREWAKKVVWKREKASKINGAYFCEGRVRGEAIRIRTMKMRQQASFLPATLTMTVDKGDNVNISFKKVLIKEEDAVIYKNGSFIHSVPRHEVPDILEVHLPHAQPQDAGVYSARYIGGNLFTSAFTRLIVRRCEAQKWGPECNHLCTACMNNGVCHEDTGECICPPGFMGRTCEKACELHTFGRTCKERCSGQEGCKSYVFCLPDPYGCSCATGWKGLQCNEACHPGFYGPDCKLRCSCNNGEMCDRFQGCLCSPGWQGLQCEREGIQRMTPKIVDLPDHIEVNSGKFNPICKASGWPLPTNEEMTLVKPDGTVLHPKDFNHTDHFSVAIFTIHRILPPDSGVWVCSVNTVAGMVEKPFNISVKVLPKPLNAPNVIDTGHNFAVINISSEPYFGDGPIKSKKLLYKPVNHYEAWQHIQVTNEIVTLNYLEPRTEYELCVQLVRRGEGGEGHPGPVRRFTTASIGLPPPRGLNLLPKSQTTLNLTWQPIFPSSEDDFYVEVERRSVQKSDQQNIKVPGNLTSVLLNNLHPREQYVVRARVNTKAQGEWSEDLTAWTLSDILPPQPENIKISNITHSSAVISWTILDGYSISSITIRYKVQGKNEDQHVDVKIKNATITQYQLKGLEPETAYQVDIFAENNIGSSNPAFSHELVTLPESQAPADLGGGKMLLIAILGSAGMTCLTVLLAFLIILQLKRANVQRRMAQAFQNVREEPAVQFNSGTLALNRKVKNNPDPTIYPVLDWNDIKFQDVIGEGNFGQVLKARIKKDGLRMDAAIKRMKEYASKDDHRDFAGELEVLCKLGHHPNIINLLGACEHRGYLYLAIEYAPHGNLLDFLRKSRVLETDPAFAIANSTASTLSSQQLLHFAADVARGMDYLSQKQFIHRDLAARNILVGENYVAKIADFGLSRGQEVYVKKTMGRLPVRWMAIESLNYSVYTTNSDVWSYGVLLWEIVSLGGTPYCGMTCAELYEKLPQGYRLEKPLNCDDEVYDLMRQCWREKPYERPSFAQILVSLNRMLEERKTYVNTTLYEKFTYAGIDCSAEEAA
Activated CDC42 kinase 1 (Homo sapiens), sequence (Q07912 whole entry, looked up): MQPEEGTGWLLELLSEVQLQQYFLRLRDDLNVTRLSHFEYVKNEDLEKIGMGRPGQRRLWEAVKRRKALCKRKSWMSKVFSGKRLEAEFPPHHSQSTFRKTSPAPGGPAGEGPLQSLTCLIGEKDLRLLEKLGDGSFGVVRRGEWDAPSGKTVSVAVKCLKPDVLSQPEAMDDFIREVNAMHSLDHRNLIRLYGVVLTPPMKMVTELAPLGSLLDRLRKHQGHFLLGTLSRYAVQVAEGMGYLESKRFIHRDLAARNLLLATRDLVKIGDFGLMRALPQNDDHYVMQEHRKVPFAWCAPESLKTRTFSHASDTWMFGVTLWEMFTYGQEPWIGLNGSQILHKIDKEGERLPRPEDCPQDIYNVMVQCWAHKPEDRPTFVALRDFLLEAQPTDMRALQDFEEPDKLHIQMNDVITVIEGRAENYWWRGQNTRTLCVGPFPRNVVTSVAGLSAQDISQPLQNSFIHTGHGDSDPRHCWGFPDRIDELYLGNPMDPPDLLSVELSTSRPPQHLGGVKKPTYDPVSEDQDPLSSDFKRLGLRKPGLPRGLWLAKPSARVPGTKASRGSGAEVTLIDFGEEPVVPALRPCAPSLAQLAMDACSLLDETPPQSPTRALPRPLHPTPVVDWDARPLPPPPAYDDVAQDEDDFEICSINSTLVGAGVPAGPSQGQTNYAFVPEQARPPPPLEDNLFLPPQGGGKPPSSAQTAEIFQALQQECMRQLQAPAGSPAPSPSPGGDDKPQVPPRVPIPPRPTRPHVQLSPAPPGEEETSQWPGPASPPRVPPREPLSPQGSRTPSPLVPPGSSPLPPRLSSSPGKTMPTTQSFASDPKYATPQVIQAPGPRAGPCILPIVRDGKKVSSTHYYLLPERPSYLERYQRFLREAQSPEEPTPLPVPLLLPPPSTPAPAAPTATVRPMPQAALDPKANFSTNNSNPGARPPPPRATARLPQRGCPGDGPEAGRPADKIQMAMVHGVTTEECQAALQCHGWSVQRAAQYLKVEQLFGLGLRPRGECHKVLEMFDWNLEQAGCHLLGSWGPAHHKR

As a reminder, the inhibition is the relative decrease from the control value, in per cent. Take `Nc1nonc1-c1nc2cnccc2n1C1CC1`: the inhibition in assay [1] was 6.05% and 3.67%; in [2], -0.62% and 3.72%; in assay [3] it was 9.46% and 1.74%; in assay [4] it was 7.08% and 4.44%; in assay [5], 15.1% and 14.1%; in assay [6], 3.78% and -1.17%. Besides, the inhibition in [7] was 8.03% and 5.68%; in assay [8], -1.43% and -0.81%; in [9], 0.98% and 0.04%; in assay [10] it was 1.89% and -3.36%; in assay [11], -1.65% and 0.1%; in assay [12], 4.66% and -0.83%. In addition, the inhibition in assay [13] was 7.39% and -0.23%; in assay [14] it was 1.33% and 1.27%; in assay [15], 5.19% and 4.75%; in [16], 3.99% and 1.62%; in assay [17], 9.35% and 9.64%; in [18] it was 1.76% and 0.5%. The inhibition is 3.72% and 0.02% in assay [19]; 3.67% and -0.15% in assay [20].

For the compound `COc1cccc(-n2ncc3c(N/N=C/c4ccc(C(=O)NCCN(C)C)cc4)ncnc32)c1`, the inhibition in assay [1] came to 72.4%; in [2], 28.8%; in assay [3], 66.3%; in [4] it was 11.2%; in assay [5] it was 41.7%; in assay [6] it was 65%. Further, the inhibition is 89.7% in assay [7]; 2.52% in assay [8]; 19.9% in assay [9]; -2.88% in [10]; 5.44% in assay [11]; 4.74% in assay [12]. Also, the inhibition in [13] worked out at 19.6%; in [14], 8.62%; in [15] it was 46.4%; in assay [16], 25.4%; in assay [17] it was 68.3%; in [18], 2.34%. Besides, the inhibition in assay [19] was 13.2%; in assay [20], 6.69%.

As to `CNC(=O)c1sc(-n2cnc3cc(OC)c(OC)cc32)cc1OCc1ccccc1C(F)(F)F`, the inhibition in [1] was determined as 14.2%; in assay [2] it was 1.42%; in assay [3] it was 3.32%; in assay [4], 3.19%; in [5] it was 5.06%; in [6] it was 6.71%. Further, the inhibition in [7] is 8.35%; in [8] it was -1.1%; in [9], 0.5%; in assay [10], -0.5%; in assay [11] it was -4%; in assay [12] it was 1.74%. In addition, the inhibition in [13] is 9.64%; in [14] it was 2.19%; in assay [15], 9.86%; in [16] it was 4.58%; in [17], 29.1%; in assay [18], 1.43%. The figures for the inhibition in [19] and in assay [20] were 4.41% and 1.34%, respectively.

Take `Cc1nnc(-c2cccc(-c3ccc(C(=O)NCC4CC4)cc3)c2)o1`: the inhibition in assay [1] is 14.4%; in assay [2], 3.19%; in assay [3], 8.29%; in [4] it was 5.45%; in assay [5] it was 6.04%; in assay [6], 12.5%. For the same compound, the inhibition in assay [7] was 10.2%; in [8] it was -2.52%; in [9] it was 2.96%; in assay [10] it was -3.49%; in [11] it was -0.72%; in assay [12] it was 5.71%. Moreover, the inhibition in assay [13] amounted to 6.71%; in assay [14], 2.51%; in [15] it was 2.87%; in [16], 2.91%; in assay [17], 11.3%; in [18], 1.67%. For the same compound, the inhibition in [19] amounted to 2.25%; in assay [20], 3.31%.

In the case of `CCCNc1cccc(-n2ncc3c(N/N=C/c4ccncc4)ncnc32)c1`, the inhibition in assay [1] was found to be 65.2%; in [2], 11.7%; in [3] it was 57.9%; in assay [4], 6.09%; in [5], 33.4%; in assay [6] it was 19.5%. The inhibition in assay [7] is 81.8%; in assay [8], 4.26%; in assay [9], 7.86%; in assay [10], 3.8%; in assay [11], -2.86%; in assay [12] it was 2.52%. Further, the inhibition in [13] turned out to be 7.76%; in [14] it was 8.93%; in assay [15], 36.2%; in assay [16] it was 9.78%; in assay [17], 48%; in assay [18], 0.38%. Besides, the inhibition in assay [19] is 3.51%; in [20], -0.62%.

Consider `c1ccc(-c2n[nH]cc2-c2ccnc(-c3ccc(OCCn4ccnc4)cc3)c2)nc1`, for which the inhibition in assay [1] was 19.1%; in [2], 3.8%; in assay [3], 3.01%; in assay [4], 3.08%; in assay [5] it was 10.7%; in assay [6] it was -2.63%. For the same compound, the inhibition in [7] was 8.69%; in assay [8], 0.16%; in [9] it was 3.94%; in [10], -0.7%; in assay [11], 0.33%; in assay [12], 0.42%. Moreover, the inhibition in assay [13] is 0.73%; in assay [14], 0.28%; in assay [15] it was 3.93%; in [16], -0.4%; in assay [17], 5.89%; in assay [18] it was -0.42%. The inhibition in [19] stood at 0.83%; in assay [20], 2.17%.

These data come from ChEMBL document CHEMBL1961873, “Compounds: GSK PKIS; Assays: Nanosyn kinase panel” (2012).
